Screens (PubChem)
MCF10A rerep: DNA re-replication induction in MCF 10a cells; Potency, µM (top dose mostly 46.1 µM), actives largely listed as activators; 350,000 compounds, 2.9% hits; MCF 10A DNA re-replication, Hoechst nuclear intensity, 48 h; further: nearly all actives have a fitted effect of over 50% in size
SW480 rerep: DNA re-replication induction in SW480 cells | SW480 DNA re-replication, Hoechst DNA content imaging, 48 h | Potency, µM (series often up to 46.1 µM), usual class: activators | 340,000 compounds, 1.8% hits | AID 624297; further: nearly all actives have a fitted effect of over 55% in size
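Quantitative HTS format with DMSO vehicle controls; 48 hr drug incubation at 37 C, then 40 min Hoechst staining and scanning imager measurement at 405 nm excitation.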
KB-V1 cytotox: KB-V1 MDR subline cytotoxicity | KB-V1 MDR cells viability, CellTiter-Glo, 72 h | Potency, µM (top dose mostly 46.1 µM), usual class: cytotoxic | 400,000 compounds, 3.4% hits; further: nearly all actives have a fitted effect of over 60% in size
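Luminescent ATP read-out (CellTiter-Glo, 10 min) measures survival of drug-selected KB-V1 MDR cells after 72 h, 37 degrees C compound exposure. Medium: phenol-red-free DMEM, 10% FBS. Values from fitted concentration-response curves.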
KB-3-1 cytotox: KB-3-1 parental cell cytotoxicity; KB-3-1 viability, CellTiter-Glo ATP luminescence, 72 h; Potency, µM (top dose mostly 46.1 µM), hits mostly cytotoxic; 400,000 compounds, 1.4% hits; AID 1347075; further: nearly all actives have a fitted effect of over 60% in size
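Viability of parental KB-3-1 cells, measured by CellTiter-Glo luminescence, followed a 72 h incubation at 37 °C with pinned compounds in phenol-red-free DMEM containing 10% FBS.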
IL1B secr inh: inhibitors of inflammasome signaling (IL-1 beta secretion) | THP-1 LPS/ATP IL-1B secretion, AlphaLISA, 16 h; stronger effect = lower value | activity change, % at 57.5 µM | 360,000 compounds, 4.7% hits | AID 743279; in the data active means activity change below about -50%; inconclusive means mostly about -30% to -49%
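THP-1 cells pretreated 1 hr with compounds (up to 57.5 uM final), then stimulated with LPS (250 ng/mL final) plus ATP (1.25 mM final); secreted IL-1B measured by AlphaLISA after 16 hr, decreased signal indicating inhibition.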
Numbers stand for hits; i = inactive; ? = inconclusive; nt = not tested or not shown; ! = not active in a repeat; [ ] = remark or other dose. The list is not random: actives were taken first. Their share in the collection is about 9.9%. Unless noted, the call rests on the fitted dose curve; in most records, active means well fitted curve in the direction sought with a large enough effect; inconclusive means small, poorly fitted or top-dose-only effect, or another doubt; inactive means no such curve, though single readings can be large; an effect the other way counts as inactive or inconclusive.

SMILES	MCF10A rerep	SW480 rerep	KB-V1 cytotox	KB-3-1 cytotox	IL1B secr inh
CC1(C)CC(=O)C2=C(C1)OC(N)=C(C#N)C2c1cn(-c2ccccc2)nc1-c1ccccc1 (centres undefined)	?	i	i	i	-54
COc1ccc(CNc2nc(-c3ccccc3)nc3ccccc23)cc1OC	i	i	i	i	-62
C=CCOc1ccc(Br)cc1CNCCO	i	i	i	i	-54.8
O=CN1Cc2[nH]c3ccccc3c2N(c2ccc(Cl)cc2)C1=O	?	i	i	i	i
Cc1ccc(N(C)S(=O)(=O)c2ccc(-c3cnc(C4CC4)o3)cc2)cc1	?	?	2.9µM!	3.3µM!	i
CCc1ccccc1NC(=O)CSc1nc2ncccc2o1	nt	nt	i	i	nt
CC(=O)c1ccccc1OCc1ccc(S(=O)(=O)Cc2ccccc2)cc1	i	i	i	?	-60.2
Cc1cccc(N=N/C(=C\O)C(=O)c2ccc(Br)cc2)c1	?	?	?	?	-85
N=c1c2c(-c3ccccc3)c(-c3ccccc3)n(Cc3ccco3)c2ncn1CCO	10µM	i[9.22 µM]	i	i	?
O=C(NCc1cccs1)C1CC(c2ccccc2O)=NO1 (centres undefined)	18.4µM	i	?	16.4µM	i
Cn1cc(CC(=O)NCCN2CCOCC2)c2ccccc21	i	23µM	i	i	i
FC(F)(F)c1cnc(Sc2ncn[nH]2)c(Cl)c1	i	i	i	i	i
CCSC1=NC(C)(C)C=C(/C=C/c2ccc(Cl)cc2Cl)N1	?	?	?	i	-93
COc1ccc(CCNC(=O)c2c(C)nc3ccccn23)cc1OC	i	i	i	i	i
CCN(CCO)Cc1csc2ccc(C(C)(C)C)cc12	i	i	i	i	-57
C/C(=N\N=C(N)N)c1cccc(Cl)c1	i	i	i	i	-57.1
Cc1c(NC(=O)c2ccc3c(c2)C(=O)N(CC2CCCO2)C3=O)cccc1C(=O)O (centres undefined)	i	4.1µM	i	i	i
Cc1cccc(NC(=S)NNC(=O)c2csc(C(C)C)c2)c1	?	i	21µM	i	i
Cn1c(SC2CCCCC2=O)nnc1-c1ccccc1F (centres undefined)	i[9.22 µM]	i	i	i	i
Cn1cc(C(c2ccccc2)c2ccc(Cl)s2)c2ccccc21 (centres undefined)	nt	nt	i	i	nt
CCCc1cc(=O)n2c(C(=O)Nc3ccc(OCC)cc3)c(C(=O)Nc3ccc(C)cc3)sc2n1	nt	nt	?	i	nt
Cc1nnc(SCC(=O)NC2CCCC(C)C2C)n1N (centres undefined)	i	i	i	i	i
C[C@]12CC[C@@H]3c4ccc(O)cc4CC[C@H]3[C@@H]1CCC2OC(=O)CCC1CCCC1 (some centres undefined)	23.7µM	?	nt	nt	nt
CCn1c(SCc2nc(CC(=O)Nc3ccccc3OC)no2)nnc1-c1cccs1	i	i	5.8µM	i	i
O=C(COc1ccccc1)NCCc1csc(-c2cccc(F)c2)n1	nt	nt	i	i	nt
SMILES	MCF10A rerep	SW480 rerep	KB-V1 cytotox	KB-3-1 cytotox	IL1B secr inh
Cc1c(Cl)cccc1NC(=O)CN1C(=O)c2ccccc2Sc2ncccc21	nt	nt	i	i	nt
Cc1[nH]nc(SCC(=O)N(C)c2ccccc2)c1[N+](=O)[O-]	i	i	i	i	i
CCOc1ccc(NC(=O)C2CCN(S(C)(=O)=O)CC2)cc1	0.92µM	?	?	i	i
COC1C(O)C(O)C(O)C(O)C1O (centres undefined)	i	i	i	i	i
CCN(CC)CCCNC(=O)c1cc(Nc2ccc(OC)cc2)nc2ccccc12	?	?	i	i	-60
COCCCNC(=O)c1c(C)nn(-c2ccc(F)cc2)c1-n1cccc1	nt	nt	?	i	nt
O=C(N=Nc1c(O)n(Cc2ccccc2)c2ccccc12)c1ccc(O)cc1	i	i	15µM	?	?
CCOc1ccc(S(=O)(=O)Nc2ccccc2SC)cc1	i	i	16.4µM	?	i
Cc1ccc(/C=C/C(=O)c2ccccc2O)cc1	?	?	i	i	-102
CCOC(=O)C1CCN(C(c2ccc(C)cc2)c2c(O)cc(C)n(CCOC)c2=O)CC1 (centres undefined)	nt	nt	i	i	nt
